Active and inactive are the calls of the source. Calls follow the shape of the full dose curve.

Results on 40 compounds are retold here after PubChem BioAssay (NCATS).

Chain of Tumor susceptibility gene 101 protein (Homo sapiens) (Q99816 whole entry, looked up): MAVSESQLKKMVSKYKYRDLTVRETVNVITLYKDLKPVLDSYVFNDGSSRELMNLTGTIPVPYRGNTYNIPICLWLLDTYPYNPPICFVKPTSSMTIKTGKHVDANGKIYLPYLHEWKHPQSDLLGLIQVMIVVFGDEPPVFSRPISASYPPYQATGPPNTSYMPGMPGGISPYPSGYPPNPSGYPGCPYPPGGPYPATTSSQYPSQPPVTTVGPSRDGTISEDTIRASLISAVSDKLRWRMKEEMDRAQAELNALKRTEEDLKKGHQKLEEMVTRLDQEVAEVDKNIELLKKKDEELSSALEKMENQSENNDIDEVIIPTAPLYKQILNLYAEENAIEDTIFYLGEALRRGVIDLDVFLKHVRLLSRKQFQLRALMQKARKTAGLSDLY

The assay addresses Tumor susceptibility gene 101 protein (Homo sapiens) (UniProt Q99816). Kind of assay: qHTS Validation Assay for Iinhibitors of HIV-1 Budding by Blocking the Interaction of PTAP/TSG101 (AID 485342). Particulars: TSG101-PTAP binding, fluorescence polarization, 4-point titration; series mostly up to 115 µM. The text has this:
NIH Molecular Libraries Probe Production Network [MLPCN]
NIH Chemical Genomics Center [NCGC]
PI Name: Dr. Eric Freed, NCI
Stages of the HIV-1 replication cycle, specifically virus assembly and release, provide underexploited targets for the development of novel antiviral inhibitors. The late stages of HIV-1 replication are mediated by the Gag precursor protein, Pr55Gag. Expression of Pr55Gag is both necessary and sufficient for the production of virus-like particles from Gag-expressing cells. The Gag protein hijacks key host proteins involved in endocytic machinery of the host cell to promote endosomal processing and viral budding. The budding process requires a direct interaction between a […] (PTAP) motif in the p6 domain of Gag and the cellular endosomal sorting protein known as Tsg101. In this way, the Gag PTAP motif promotes the host cells to recruit viral particles to the plasma membrane where the new viral particles are released, effectively turning the host cells into viral factories. A fluorescence anisotropy assay has been developed to quantitatively measure the PTAP-Tsg101 interaction which can be used to screen for inhibitors of this interaction.
NCGC Assay Protocol Summary:
Two uL of the Tsg101 binding domain in buffer (10 mM HEPES pH 7.5; 0.15 M NaCl, 0.01% Tween 20; 3 mM EDTA;0.1 mM TCEP) was dispensed into Greiner black MB 1536-well plates (final concentration 10 uM). Then, 23 nL of compounds or DMSO were delivered to each well using a pin tool. Finally, 2 uL of a FITC-labeled peptide containing the PTAP motif (1) in the same buffer was dispensed (50 nM final concentration) and the binding was allowed to proceed for 20 min. at r.t. Fluorescent polarization was determined using FITC excitation and polarized emission filters on a Perkin Elmer Viewlux.
Keywords: Tsg101, PTAP, Gag, HIV, fluorescent polarization, MLSMR, MLPCN, NIH Roadmap, qHTS, NCGC
In general terms: Quantitative high-throughput screening tests each substance at several concentrations.
Consider `CC(Cc1ccc(O)cc1)NCC(O)c1cc(O)cc(O)c1` (stereo not given), for which the compound was called inactive.

Consider `O=C(Cc1ccc(Cl)c(Cl)c1)N1CCCCC1CN1CCCC1` (stereo not given), for which the outcome was inactive.

As for `NC(CP(=O)(O)O)C(=O)O` (stereo not given), the compound was classed as inactive.

Take `C[C@@H]1O[C@H](C[N+](C)(C)C)C[C@H]1O`: the compound was classed as inactive.

In the case of `CC(C)NC(C)Cc1ccc(I)cc1` (stereo not given), the compound was classed as inactive.

Consider `c1ccc(C2(c3ccccc3)CC2C2=NCCN2)cc1` (stereo not given), for which the call was inactive.

Turning to `NC(=O)CN1CC(O)CC1=O` (stereo not given), the result was inactive.

Consider `Cc1c(C(=O)c2cccc3ccccc23)c2cccc3c2n1[C@H](CN1CCOCC1)CO3`, for which the call was inactive.

For `Cn1cnc(CCN)c1`, the outcome was inactive.

Take `NCc1cc(=O)[nH]o1`: the outcome was inactive.

With `NC1CCc2cc(O)c(O)cc2C1` (stereo not given), the compound was called inactive.

For `C[C@]12CCC3C(CC[C@H]4C[C@H](O)CC[C@]34C)C1CC[C@@H]2C(=O)CO` (stereo not given in full), the result was inactive.

`CC[C@@]1(O)C(=O)OCc2c1cc1n(c2=O)Cc2cc3ccccc3nc2-1`: the call was inactive.

For the compound `C[C@]12N[C@H](Cc3ccccc31)c1ccccc12`, the compound was called inactive.

In the case of `CS(=N)(=O)CC[C@H](N)C(=O)O` (stereo not given in full), the compound was classed as inactive.

With `c1ccc(CCCN2CCN(CCOC(c3ccccc3)c3ccccc3)CC2)cc1`, the compound was classed as inactive.

As for `NCCc1c[nH]c2ccc(O)cc12`, the compound was classed as inactive.

With `c1ccc2sc(C3(N4CCCCC4)CCCCC3)cc2c1`, the compound was classed as inactive.

On to `NC(N)=NOCCC(N)C(=O)O` (stereo not given), for which the compound was called inactive.

Consider `CC1=NN=C(c2ccc(N)cc2)c2cc3c(cc2C1)OCO3`, for which the compound was classed as inactive.

Consider `C[C@@H](N)Cc1cnc[nH]1`, for which the result was inactive.

With `CCCCc1ccc(C(=O)O)nc1`, the call was inactive.

As for `Clc1cnc(Oc2ccc(Oc3ncc(Cl)cc3Cl)cc2)c(Cl)c1`, the outcome was inactive.

With `C#CCOC(=O)C1=CCCN(C)C1`, the call was inactive.

Consider `S=C(NC1CCCCC1)N1CCC(c2cnc[nH]2)CC1`, for which the compound was classed as inactive.

Regarding `O=C(O)[C@@H]1CCN1`, the compound was classed as inactive.

In the case of `O=C(O)Cc1cnc[nH]1`, the result was inactive.

On to `CCCN1CCC[C@H](c2cccc(O)c2)C1`, for which the compound was called inactive.

Take `COc1cc(C(O)CN)ccc1O` (stereo not given): the outcome was inactive.

Turning to `C/C=C(/C)C(=O)O[C@H]1C(C)=C2[C@H]([C@@H]1OC(=O)CCCCCCC)[C@@](C)(OC(C)=O)C[C@H](OC(=O)CCC)[C@@]1(O)[C@H]2OC(=O)[C@@]1(C)O`, the compound was called inactive.

As for `CN[C@@H]1C[C@@H](c2ccc(Cl)c(Cl)c2)c2ccccc21`, the outcome was inactive.

As for `CC[C@@H](C(N)=O)N1CCCC1=O`, the outcome was inactive.

As for `CC(C)Oc1cccnc1N(C)C1CCN(Cc2ccccc2)CC1`, the compound was classed as inactive.

As for `Cc1nccc2c1[nH]c1ccccc12`, the compound was classed as inactive.

As for `Oc1ccc2c3c1O[C@H]1c4[nH]c5c(c4C[C@@]4(O)[C@@H](C2)N(CC2CC2)CC[C@]314)C[C@@]1(O)[C@H]2Cc3ccc(O)c4c3[C@@]1(CCN2CC1CC1)[C@H]5O4`, the compound was classed as inactive.

With `O=C(N[C@H]1CN2CCC1CC2)c1ccc(Cl)cc1`, the call was inactive.

Turning to `C=CCN1CC[C@]23CCCCC2[C@H]1Cc1ccc(O)cc13` (stereo not given in full), the outcome was inactive.

As for `CC(=O)[C@H]1CCC2C3CC[C@H]4C[C@H](O)CC[C@]4(C)C3CC[C@@]21C` (stereo not given in full), the result was inactive.

Take `CC(=O)NCCc1c[nH]c2ccccc12`: the call was inactive.

As to `NC(CCP(=O)(O)O)C(=O)O` (stereo not given), the outcome was inactive.
